Measurements from PubChem BioAssay (EPA / NIEHS).
Values joined by “and” are separate entries in the source; they are usually repeats but may differ in a detail not shown here. Identical values can stand only once. Inconclusive results are not listed. Active and inactive are the calls of the source. Rule for the calls: active = hit-call score of the fitted dose curve at least 0.9, where 1 is the maximum; inconclusive = response in the unintended direction; inactive = score below 0.9.

Molecular target: Cellular tumor antigen p53 (Homo sapiens) (UniProt P04637)
Sequence (P04637 whole entry, looked up): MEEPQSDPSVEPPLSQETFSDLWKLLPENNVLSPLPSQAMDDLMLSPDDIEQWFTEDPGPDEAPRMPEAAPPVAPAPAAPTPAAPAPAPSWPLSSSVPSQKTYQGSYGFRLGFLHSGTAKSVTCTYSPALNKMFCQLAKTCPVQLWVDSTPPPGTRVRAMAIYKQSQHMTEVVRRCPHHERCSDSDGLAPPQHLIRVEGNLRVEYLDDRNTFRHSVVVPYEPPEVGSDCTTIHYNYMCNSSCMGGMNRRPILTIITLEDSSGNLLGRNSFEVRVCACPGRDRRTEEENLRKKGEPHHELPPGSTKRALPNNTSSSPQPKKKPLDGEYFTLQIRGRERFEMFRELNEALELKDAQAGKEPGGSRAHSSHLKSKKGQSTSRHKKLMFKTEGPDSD
Assay: TOX21_p53_BLA_p2_ratio: Tox21 HCT-116 p53 Agonism Beta-lactamase Assay, Ratio, Phase 2 (AID 2283592)
Method in brief: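 Cleaved-to-uncleaved substrate ratio (460 vs 530 nm) measured in HCT116 cells with an inducible beta-lactamase reporter linked to p53 activity. Compounds incubated 16 h at 37C before 2 h room-temperature CCF4-AM loading.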

| Compound | outcome | AC50 |
| --- | --- | --- |
| COc1ccc(S(=O)(=O)Nc2nnc(CC(C)C)s2)cc1 | inactive |  |
| CO[C@H]1/C=C/O[C@@]2(C)Oc3c(C)c(O)c4c(O)c(c(/C=N/N5CCN(C6CCCC6)CC5)c(O)c4c3C2=O)NC(=O)/C(C)=C\C=C\[C@H](C)[C@H](O)[C@@H](C)[C@@H](O)[C@@H](C)[C@H](OC(C)=O)[C@@H]1C |  | 43.8 µM (active) |
| CCCN1C[C@H](CSC)C[C@@H]2c3cccc4[nH]cc(c34)C[C@H]21 | inactive |  |
| Cc1c(-c2ccccc2)oc2c(C(=O)OCCN3CCCCC3)cccc2c1=O | inactive |  |
| O=S(=O)(O)c1ccc(O)cc1 | inactive |  |
| CCCCCCCCC1CO1 (stereo not drawn) | inactive |  |
| Cc1ccc(O)c(O)c1 | inactive |  |
| O=C(O)c1ccc(Cl)c(Cl)c1 | inactive |  |
| COc1cccc2c1[C@@H]1CN(CCCCn3c(=O)[nH]c4c(sc5ncc(-c6ccccc6)nc54)c3=O)C[C@@H]1CO2 | inactive |  |
| CCC(C)[C@H]1O[C@]2(C=C[C@@H]1C)C[C@@H]1C[C@@H](C/C=C(\C)[C@@H](O[C@H]3C[C@H](OC)[C@@H](O[C@H]4C[C@H](OC)[C@H](NC(C)=O)[C@H](C)O4)[C@H](C)O3)[C@@H](C)/C=C/C=C3\CO[C@@H]4[C@H](O)C(C)=C[C@@H](C(=O)O1)[C@]34O)O2 (stereo partly drawn) |  | 15 µM (active) |
| COCC(=O)O[C@]1(CCN(C)CCCc2nc3ccccc3[nH]2)CCc2cc(F)ccc2[C@@H]1C(C)C |  | 22.4 µM (active) |
| CSc1ccc2c(c1)C(N1CCN(C)CC1)Cc1ccccc1S2 (stereo not drawn) |  | 44.4 µM (active) |
| CC(C)NCC1CCc2cc(CO)c([N+](=O)[O-])cc2N1 (stereo not drawn) | inactive |  |
| O=C1c2cccc(O)c2C(=O)c2c(O)cccc21 | inactive |  |
| CO[C@@]12[C@H](COC(N)=O)C3=C(C(=O)C(C)=C(N)C3=O)N1C[C@@H]1N[C@@H]12 |  | 7.59 µM (active) |
| C=C(Nc1ccc(OCC)cc1)Nc1ccc(OCC)cc1 | inactive |  |
| COc1cc2[nH]c(=O)[nH]c(=O)c2cc1OC | inactive |  |
| C[N+]1(CC2COC(c3ccccc3)(C3CCCCC3)O2)CCCCC1 (stereo not drawn) | inactive |  |
| C#C[C@]1(OC(C)=O)CC[C@H]2[C@@H]3CCC4=C/C(=N/O)CC[C@@H]4[C@H]3CC[C@@]21CC |  | 40.4 µM (active) |
| CO[Si](CCCNc1ccccc1)(OC)OC | inactive |  |

| Compound | outcome | AC50 |
| --- | --- | --- |
| COc1cc(N)c(Cl)cc1C(=O)NC1CCN(CCCOc2ccc(F)cc2)CC1OC (stereo not drawn) | inactive |  |
| C(=C\c1ccccc1)/CN1CCN(C(c2ccccc2)c2ccccc2)CC1 | inactive |  |
| CCOc1ccc2nc3cc(N)ccc3c(N)c2c1 |  | 30.3 µM (active) |
| CCCCC(=O)OCC(=O)[C@]1(O)Cc2c(O)c3c(c(O)c2[C@@H](O[C@H]2C[C@H](NC(=O)C(F)(F)F)[C@H](O)[C@H](C)O2)C1)C(=O)c1c(OC)cccc1C3=O |  | 7.68 µM (active) |
| C=CCNC1=C2C[C@@H](C)C[C@H](OC)[C@H](O)[C@@H](C)/C=C(\C)[C@H](OC(N)=O)[C@@H](OC)/C=C\C=C(/C)C(=O)NC(=CC1=O)C2=O |  | 0.189 µM (active) |
| CCCC(CCC)C(=O)OC1C[C@H]2CC[C@@H](C1)[N+]2(C)C (stereo partly drawn) | inactive |  |
| CC(=O)Oc1ccc(C2(c3ccc(OC(C)=O)cc3)C(=O)Nc3ccccc32)cc1 |  | 540 nM (active) and 368 nM (active) |
| CCCCCCCCCCCC[n+]1ccc2ccccc2c1 |  | 11 µM (active) |
| CO[C@H]1/C=C/O[C@@]2(C)Oc3c(C)c(O)c4c(O)c(cc(O)c4c3C2=O)NC(=O)/C(C)=C\C=C\[C@H](C)[C@H](O)[C@@H](C)[C@@H](O)[C@@H](C)[C@H](OC(C)=O)[C@@H]1C | inactive |  |
| Cc1c(C(=O)NN2CCCCC2)nn(-c2ccc(Cl)cc2Cl)c1-c1ccc(Cl)cc1 | inactive |  |
| CCOC(=O)/C=C(C)/C=C/C=C(C)/C=C/c1c(C)cc(OC)c(C)c1C | inactive |  |
| CCOc1cc([N+](=O)[O-])c(OCC)cc1N1CCOCC1 | inactive |  |
| CCCCCCCCOc1ccccc1C(=O)Nc1ccc(C(=O)OCC[N+](C)(CC)CC)cc1 | inactive |  |
| CCCCCCCCNC(C)C(O)c1ccc(SC(C)C)cc1 (stereo not drawn) |  | 35.8 µM (active) |
| Cc1ccc2c(Cl)cc(Cl)c(O)c2n1 | inactive |  |
| CC1=C[C@H](O)CC(C)(C)[C@H]1/C=C/C(C)=C/C=C/C(C)=C/C=C/C=C(C)/C=C/C=C(C)/C=C/C1=C(C)C[C@@H](O)CC1(C)C | inactive |  |
| Cc1ccccn1 | inactive |  |
| Cc1cc(CC(C)CC(C)(C)C)n(O)c(=O)c1 (stereo not drawn) (tested in a mixture with another compound) | inactive |  |
| COc1cc(NC(C)CCCN)c2ncccc2c1 (stereo not drawn) | inactive |  |

System: not listed separately
Assay: TOX21_p53_BLA_p3_viability: Viability Assessment in the Tox21 HCT-116 p53 Agonism Beta-lactamase Assay, Phase 3 (AID 2283593);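 note: cells exposed to compound for 16 h before reading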
Method in brief: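 HCT116 cells, 4000/well, dosed 5 h after plating by pin transfer (217-fold dilution from DMSO stock) and incubated 16 h at 37C, 5% CO2. Viability read as ATP luminescence with CellTiter-Glo after 30 min at room temperature.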

| Compound | outcome | AC50 |
| --- | --- | --- |
| COc1ccc(S(=O)(=O)Nc2nnc(CC(C)C)s2)cc1 | inactive |  |
| CO[C@H]1/C=C/O[C@@]2(C)Oc3c(C)c(O)c4c(O)c(c(/C=N/N5CCN(C6CCCC6)CC5)c(O)c4c3C2=O)NC(=O)/C(C)=C\C=C\[C@H](C)[C@H](O)[C@@H](C)[C@@H](O)[C@@H](C)[C@H](OC(C)=O)[C@@H]1C |  | 35.3 µM (active) |
| CCCN1C[C@H](CSC)C[C@@H]2c3cccc4[nH]cc(c34)C[C@H]21 | inactive |  |
| Cc1c(-c2ccccc2)oc2c(C(=O)OCCN3CCCCC3)cccc2c1=O | inactive |  |
| O=S(=O)(O)c1ccc(O)cc1 | inactive |  |
| CCCCCCCCC1CO1 (stereo not drawn) | inactive |  |
| Cc1ccc(O)c(O)c1 |  | 41.5 µM (active) |
| O=C(O)c1ccc(Cl)c(Cl)c1 | inactive |  |
| COc1cccc2c1[C@@H]1CN(CCCCn3c(=O)[nH]c4c(sc5ncc(-c6ccccc6)nc54)c3=O)C[C@@H]1CO2 | inactive |  |
| CCC(C)[C@H]1O[C@]2(C=C[C@@H]1C)C[C@@H]1C[C@@H](C/C=C(\C)[C@@H](O[C@H]3C[C@H](OC)[C@@H](O[C@H]4C[C@H](OC)[C@H](NC(C)=O)[C@H](C)O4)[C@H](C)O3)[C@@H](C)/C=C/C=C3\CO[C@@H]4[C@H](O)C(C)=C[C@@H](C(=O)O1)[C@]34O)O2 (stereo partly drawn) |  | 23 µM (active) |
| COCC(=O)O[C@]1(CCN(C)CCCc2nc3ccccc3[nH]2)CCc2cc(F)ccc2[C@@H]1C(C)C |  | 10.9 µM (active) |
| CSc1ccc2c(c1)C(N1CCN(C)CC1)Cc1ccccc1S2 (stereo not drawn) |  | 37.8 µM (active) |
| CC(C)NCC1CCc2cc(CO)c([N+](=O)[O-])cc2N1 (stereo not drawn) | inactive |  |
| O=C1c2cccc(O)c2C(=O)c2c(O)cccc21 | inactive |  |
| CO[C@@]12[C@H](COC(N)=O)C3=C(C(=O)C(C)=C(N)C3=O)N1C[C@@H]1N[C@@H]12 |  | 29.5 µM (active) |
| C=C(Nc1ccc(OCC)cc1)Nc1ccc(OCC)cc1 | inactive |  |
| COc1cc2[nH]c(=O)[nH]c(=O)c2cc1OC | inactive |  |
| C[N+]1(CC2COC(c3ccccc3)(C3CCCCC3)O2)CCCCC1 (stereo not drawn) | inactive |  |
| C#C[C@]1(OC(C)=O)CC[C@H]2[C@@H]3CCC4=C/C(=N/O)CC[C@@H]4[C@H]3CC[C@@]21CC |  | 38.7 µM (active) |
| CO[Si](CCCNc1ccccc1)(OC)OC | inactive |  |

| Compound | outcome | AC50 |
| --- | --- | --- |
| COc1cc(N)c(Cl)cc1C(=O)NC1CCN(CCCOc2ccc(F)cc2)CC1OC (stereo not drawn) | inactive |  |
| C(=C\c1ccccc1)/CN1CCN(C(c2ccccc2)c2ccccc2)CC1 | inactive |  |
| CCOc1ccc2nc3cc(N)ccc3c(N)c2c1 | inactive |  |
| CCCCC(=O)OCC(=O)[C@]1(O)Cc2c(O)c3c(c(O)c2[C@@H](O[C@H]2C[C@H](NC(=O)C(F)(F)F)[C@H](O)[C@H](C)O2)C1)C(=O)c1c(OC)cccc1C3=O | inactive |  |
| C=CCNC1=C2C[C@@H](C)C[C@H](OC)[C@H](O)[C@@H](C)/C=C(\C)[C@H](OC(N)=O)[C@@H](OC)/C=C\C=C(/C)C(=O)NC(=CC1=O)C2=O | inactive |  |
| CCCC(CCC)C(=O)OC1C[C@H]2CC[C@@H](C1)[N+]2(C)C (stereo partly drawn) | inactive |  |
| CC(=O)Oc1ccc(C2(c3ccc(OC(C)=O)cc3)C(=O)Nc3ccccc32)cc1 |  | 633 nM (active) and 692 nM (active) |
| CCCCCCCCCCCC[n+]1ccc2ccccc2c1 |  | 35.9 µM (active) |
| CO[C@H]1/C=C/O[C@@]2(C)Oc3c(C)c(O)c4c(O)c(cc(O)c4c3C2=O)NC(=O)/C(C)=C\C=C\[C@H](C)[C@H](O)[C@@H](C)[C@@H](O)[C@@H](C)[C@H](OC(C)=O)[C@@H]1C | inactive |  |
| Cc1c(C(=O)NN2CCCCC2)nn(-c2ccc(Cl)cc2Cl)c1-c1ccc(Cl)cc1 |  | 23 µM (active) |
| CCOC(=O)/C=C(C)/C=C/C=C(C)/C=C/c1c(C)cc(OC)c(C)c1C | inactive |  |
| CCOc1cc([N+](=O)[O-])c(OCC)cc1N1CCOCC1 | inactive |  |
| CCCCCCCCOc1ccccc1C(=O)Nc1ccc(C(=O)OCC[N+](C)(CC)CC)cc1 |  | 30.5 µM (active) |
| CCCCCCCCNC(C)C(O)c1ccc(SC(C)C)cc1 (stereo not drawn) |  | 15.2 µM (active) |
| Cc1ccc2c(Cl)cc(Cl)c(O)c2n1 |  | 12.2 µM (active) |
| CC1=C[C@H](O)CC(C)(C)[C@H]1/C=C/C(C)=C/C=C/C(C)=C/C=C/C=C(C)/C=C/C=C(C)/C=C/C1=C(C)C[C@@H](O)CC1(C)C | inactive |  |
| Cc1ccccn1 | inactive |  |
| Cc1cc(CC(C)CC(C)(C)C)n(O)c(=O)c1 (stereo not drawn) (tested in a mixture with another compound) |  | 43.5 µM (active) |
| COc1cc(NC(C)CCCN)c2ncccc2c1 (stereo not drawn) | inactive |  |
